Drawing on PubChem BioAssay AID651812 (National Center for Advancing Translational Sciences (NCATS), 2012), this text covers Potency for 102 compounds.

Hit rate of the full screen: of about 2,100 compounds, about 650 (31%) were called active. About 16% were inconclusive and are not listed. Calls follow the shape of the dose curve; as a rule, active = well fitted inhibition curve with a large enough effect; inconclusive = small, poorly fitted or top-dose-only effect; inactive = flat fitted curve, though single readings scatter. Some of the results follow. Entries that show only a call come without a potency.
Potency is read from the fitted curve at half-maximal effect.

The nature of this experiment: qHTS for inhibitors of Vif-A3G interactions: Cherry picks. Also: nearly all actives have a fitted effect of over 80% in size. The following applies: HeLa A3G-eYFP + Vif (tagged APOBEC3G with the HIV-1 protein that degrades it), 24 h; Potency: eYFP fluorescence increase; series mostly up to 36.9 µM. The method, boiled down: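 Cherry-picked compounds tested at several concentrations on A3G-eYFP/Vif HeLa cells for 24 hours; loss of Vif-driven degradation read as eYFP fluorescence by cytometric plate imaging, 488 nm excitation, 500-530 nm emission.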
(In general: qHTS replaces the single test concentration by a dilution series.)
`OCCCn1c(C2CCCN2c2nc(-c3ccc(Cl)cc3)cs2)nc2cc(Cl)c(Cl)cc21` (configuration not stated): the Potency result was “inactive”. As for `O=[N+]([O-])c1ccc(C2=Nc3cc(Cl)ccc3OC2)cc1`, the Potency was 29.1 µM (active). The entry for `NNC(=O)c1cc2sccc2s1` is “inactive”; for `COC(=O)COc1cccc2c(=O)n(CC(=O)NCc3ccccc3)ccc12` it is “inactive”; for `Cc1ccc(/C=C2/NC(=O)N(Cc3ccccc3)C2=O)s1` it is 23.1 µM (active). In the case of `COc1ccc(OC)c(-c2cc(-c3cccnc3)nc(N)c2C#N)c1`, the Potency entry was “inactive”. The entry for `C/C(CC(=O)NCc1ccco1)=N\NC(=O)COc1ccc(Cl)cc1Cl` is “inactive”; for `Cc1ccc2nc(-c3ccccn3)c(NC3CCCC3)n2c1` it is “inactive”. As for `O=C(C(=O)N1CCN(c2ccccc2Cl)CC1)c1c[nH]c2ccccc12`, the Potency result is “inactive”.

Turning to `CC(=O)Nc1ccc(S(=O)(=O)Nc2nc3ccccc3nc2Nc2ccc3ccccc3c2)cc1`, the Potency result was “inactive”. With `CCCN1CCC(=NNc2ccc(S(=O)(=O)N3CCOCC3)cc2[N+](=O)[O-])CC1`, the Potency result was “inactive”. As to `Cc1c(N=C2N=C(NC(=O)c3cccs3)c3ccccc32)c(=O)n(-c2ccccc2)n1C`, the Potency was 14 µM (active). Under `COc1ccccc1CCC(=O)Nc1ccc2c(c1)c(=O)n(C)n2Cc1ccc(F)cc1` stands “inactive”; under `CN(C)c1ccc(/C=C/c2cc(N(C)C)nc3ccccc23)cc1`, 13 µM (active). Under `CCC[N+](C)(C)c1ccc(/C=C/c2ccncc2)cc1` stands 18.4 µM (active); under `COc1ccc2[nH]cc(/C=C/c3cc[n+](C)cc3)c2c1`, 13 µM (active); under `Cc1cc2nc3c(=O)n(Cc4ccccc4)c(=O)[nH]c3nc2cc1N`, 6.27 µM (active). Under `O=C(Nc1nc(NC(=O)c2ccco2)n(-c2ccccc2)n1)c1ccccc1` stands “inactive”; under `N=C1C(c2nc3ccccc3[nH]2)=C(O)CN1c1ccccc1`, “inactive”. For `O=C(COC(=O)c1ccc(NS(=O)(=O)c2cccs2)cc1O)NCc1ccccc1`, the Potency entry was “inactive”. For the compound `COc1cc(-c2cnc3c(NC(C)=O)cc(-c4ccccc4CN(C)C)cn23)cc(OC)c1OC`, the Potency entry was “inactive”.

For the compound `CC(=O)Nc1sc(/C(C#N)=C/c2ccc(Cl)c(Cl)c2)nc1-c1ccc(C)cc1`, the Potency was 5.8 µM (active). Under `CN1/C(=C\C=C(/C#N)C(=O)Nc2ccc(Cl)cc2)C(C)(C)c2ccccc21` stands 4.98 µM (active); under `O=c1[nH]c(NCc2ccco2)nnc1Cc1ccccc1Cl`, “inactive”; under `N#CC(C(=S)Nc1ccccc1)c1nc2ccccc2[nH]1` (configuration not stated), “inactive”. The entry for `COc1cc(C2c3cc4c(cc3C(OC3OC5COC(c6cccs6)OC5C(O)C3O)C3COC(=O)C23)OCO4)cc(OC)c1O` (configuration not stated) is “inactive”. On to `CCn1c(CNC(=O)c2cc(OC)c(OC)c(OC)c2)cc2cc(C)ccc21`, for which the Potency result is “inactive”. The entry for `CC(=O)Nc1cc(-c2ccccc2CN(C)C)cn2c(-c3ccc(C(C)=O)cc3)cnc12` is “inactive”; for `CCCCOc1ccc(-c2cc(C(F)(F)F)c(C#N)c(SCC(=O)O)n2)cc1` it is 18.4 µM (active). As for `COC(=O)C1C2CC3c4[nH]c5cc(OC)ccc5c4CCN3CC2CC(OC2CCCCO2)C1OC` (configuration not stated), the Potency is 20.6 µM (active).

For the compound `O=C(N/N=C/c1ccc([N+](=O)[O-])o1)c1cc(-c2ccc(-c3ccccc3)cc2)nc2ccccc12`, the Potency entry was “inactive”. The figure for `CCN(CC)S(=O)(=O)c1cc([N+](=O)[O-])ccc1N=Nc1c(O)[nH]c2ccccc12` is 20.6 µM (active); for `Cc1cccc(Nc2nc(N)nc(-c3oc4ccccc4c3C)n2)c1` it is “inactive”. In the case of `Cc1ccsc1/C=N\NC(=O)c1n[nH]c2c1CCC2`, the Potency entry is “inactive”. Take `COc1ccccc1NS(=O)(=O)c1cc([N+](=O)[O-])ccc1N/N=C/c1sc(N2CCOCC2)nc1-c1ccccc1`: the Potency is 2.06 µM (active).

Turning to `COc1ccc(CCNC(=O)CC2(CC3=NS(=O)(=O)c4ccccc4N3)CCCC2)cc1OC`, the Potency result was “inactive”. With `Cc1ccc(-c2cc(-c3ccco3)c3c(N)c(C(=O)NN)oc3n2)cc1`, the Potency was 20.6 µM (active). Under `O=Nc1ccc(O)c2ncccc12` stands “inactive”. As for `C/C(=N\NC(=S)NC(C)C)c1ccc(C(C)(C)C)cc1`, the Potency result is “inactive”. The figure for `ClCc1nc2ccccc2n1Cc1ccccc1` is 16.4 µM (active); for `Cc1ccc(-c2nc3ccccc3o2)cc1NC(=S)NC(=O)/C=C/c1ccco1` it is “inactive”. Regarding `Cc1ccc(-c2nc3sc(C#N)c(N)n3c(=O)c2C#N)cc1`, the Potency was 18.4 µM (active). The figure for `Cc1[nH]c2ccccc2c1/C=N/Nc1ccc([N+](=O)[O-])cc1` is 13 µM (active). The entry for `O=C(N/N=C/c1c[nH]c2ccccc12)C1COc2ccccc2O1` (configuration not stated) is “inactive”. The entry for `CCN(CC)c1nc2cc(OC)ccc2cc1C#N` is “inactive”.

As to `CCOC(=O)/C=c1/s/c(=C/c2ccc3cc(OC)ccc3c2)c(=O)n1CC(=O)NCC1CCCO1` (configuration not stated), the Potency is 18.4 µM (active). Turning to `Cc1cc(=O)oc2cc(OCC(=O)N3c4ccccc4CC3C)ccc12` (configuration not stated), the Potency entry was “inactive”.

As for `Cc1cc(SCC(=O)c2cccs2)nc2ccccc12`, the Potency entry was “inactive”. Under `CC(C)(C)n1ncc2c(=O)n(CC(=O)NCc3ccc(F)cc3)cnc21` stands “inactive”; under `COc1cc(C2C(C#N)=C(N)Oc3cc(O)ccc32)cc2c1OCO2` (configuration not stated), “inactive”.

Regarding `COc1ccc(C2=NOC(C(=O)NCc3ccc(F)cc3)C2)cc1` (configuration not stated), the Potency entry was “inactive”. The entry for `COc1cccc(NC(=O)Nc2nc(-c3ccc(OC)c(OC)c3)cs2)c1` is “inactive”. The figure for `C[n+]1cc(C(=O)N2CCCCC2)ccc1/C=C/c1c[nH]c2ccccc12` is 14 µM (active).

For the compound `O=c1c[n+]([O-])c2ccccc2n1OCc1c(F)cccc1F`, the Potency result is “inactive”. Turning to `COc1cc(Cl)c(C)cc1Nc1nc2ccccc2nc1NS(=O)(=O)c1ccccc1`, the Potency was 16.4 µM (active). As for `Nc1c(C(=O)Nc2ccc(S(=O)(=O)N3CCCC3)cc2)sc2nc3cc4c(cc3cc12)CCC4`, the Potency was 8.2 µM (active).

Regarding `CO/N=C/c1ccc(OC)c(Oc2nc(OC)cc(OC)n2)c1`, the Potency result was “inactive”.

`CN(/N=C/c1ccc(-c2ccc([N+](=O)[O-])cc2)o1)c1ccccc1`: the Potency was 1.64 µM (active). Turning to `COCCNC(=S)N/N=C(\C)c1ccc(OC(F)F)cc1`, the Potency entry is “inactive”. Under `COc1cc(C(=O)Nc2ccc3c(c2)nc(C)n3C)cc(OC)c1OC` stands “inactive”; under `COc1ccccc1C1c2ccc3ccccc3c2Oc2ncn(CCN(C)C)c(=N)c21` (configuration not stated), “inactive”. For the compound `O=C(Nc1cc(F)cc(F)c1)c1ccc(NCCc2ccccc2)c([N+](=O)[O-])c1`, the Potency was 14.6 µM (active).

Turning to `COCCCN(C(C)=O)c1nc(-c2ccc(OC)cc2)cs1`, the Potency entry was “inactive”. The figure for `COc1ccc(C(=O)c2sc3nc4c(c(C(F)(F)F)c3c2N)CN(C(C)=O)CC4)cc1OC` is 18.4 µM (active); for `CCCSc1ncc(Cl)c(C(=O)Nc2sc3c(c2C(N)=O)CCCC3)n1` it is 11.6 µM (active); for `O=C(Cc1cc2ccccc2o1)NCc1ccc(F)cc1` it is “inactive”. The figure for `Cc1cc(N(C)C)c(C)cc1/C=C/c1ccnc2ccccc12` is 20.6 µM (active); for `COc1cc(/C=C(/C#N)c2nc3ccccc3[nH]2)ccc1OCC(=O)Nc1ccccc1C(C)C` it is 16.4 µM (active); for `O=C1C=C(Nc2ccc(Cl)cc2Cl)CC(c2ccco2)C1` (configuration not stated) it is “inactive”. Consider `O=C(/C=C/c1ccco1)N1CCc2ccccc21`, for which the Potency result is “inactive”. For the compound `Nc1c(C(=O)c2ccccc2)sc2nsc(SCCN3CCCC3)c12`, the Potency was 19.8 µM (active). On to `CN(NC(=O)c1ccccc1)c1nc2ccccc2nc1C(F)(F)F`, for which the Potency result was “inactive”.

With `COc1ccc(/C=N/NC(=O)c2cc3c(OC)ccc(OC)c3[nH]2)cc1O`, the Potency entry was “inactive”. The entry for `CC(=O)Nc1cccc(-c2ccnc3c2CC(C)(C(=O)NCc2cccs2)O3)c1` (configuration not stated) is “inactive”; for `CCOC(=O)C(=Cc1ccc(-n2cncn2)cc1)C(=O)OCC` it is “inactive”. As for `Cc1noc(C)c1COc1cccc(C(=O)OC(C)C(=O)Nc2ccc3c(c2)OCO3)c1` (configuration not stated), the Potency result is “inactive”.

Consider `COc1ccccc1N=C(C)C1=C(O)CC(c2ccccc2)CC1=O` (configuration not stated), for which the Potency result is “inactive”.

With `CC(=O)Nc1ccc(-c2ccnc3c2CC(C)(C(=O)NCc2ccco2)O3)cc1` (configuration not stated), the Potency entry is “inactive”. `CCCN1C(=O)/C(=C\C=C2\N(CC)c3ccccc3C2(C)C)SC1=S`: the Potency is 3.26 µM (active). Consider `CNC(=S)N/N=C(\C)c1ccc(Cl)s1`, for which the Potency result is “inactive”. As for `CCN(CC)c1ccc2cc(C(N)=O)c(=N)oc2c1`, the Potency was 23.1 µM (active).

In the case of `O=C1c2ccccc2C(=O)c2cc(N3CCCCC3)ccc21`, the Potency was 7.9 µM (active). For `Cc1ccccc1NC(=O)CSC1=C(C#N)C(c2ccsc2)CC(=O)N1` (configuration not stated), the Potency entry was “inactive”. The entry for `COc1cccc(C(=O)N/N=C/C(Br)=C/c2ccccc2)c1` is “inactive”. Consider `CCOC(=O)Cc1csc(NC(=O)c2sc3nc4c(C)cc(C)cc4cc3c2N)n1`, for which the Potency was 20.6 µM (active).

For the compound `CC(C)(C)OC(=O)NCc1ccc(NC(=O)c2nc[nH]c2C(=O)NCCCNC(=O)c2[nH]cnc2C(=O)Nc2ccc(CNC(=O)OC(C)(C)C)cc2)cc1`, the Potency entry is “inactive”. `CC(C)Cn1c(N)c(C(=O)COC(=O)c2ccc([N+](=O)[O-])o2)c(=O)n(C)c1=O`: the Potency result is “inactive”. Take `COC(=O)c1cc(NC(=O)c2ccccc2)c(=O)oc1/C=C/Nc1ccc(Oc2ccccc2)cc1`: the Potency was 11.6 µM (active). `COc1ccc(NC(=S)Nc2ncccc2C)c(OC)c1`: the Potency result is “inactive”.

On to `CCc1ccc2c(c1)NC(=O)C2(C)Cc1ccccc1Cl` (configuration not stated), for which the Potency entry is “inactive”. For the compound `O=C1OC(/C(=C\Nc2cc(Cl)ccc2O)[N+](=O)[O-])c2ccccc21` (configuration not stated), the Potency result was “inactive”. Under `COc1ccc(NC(=O)c2c(Cl)n(C)c3ccccc23)cc1` stands “inactive”; under `COc1ccc(NC(=O)CSc2nc3c(oc4ccccc43)c(=O)n2Cc2ccco2)cc1Cl`, 14.6 µM (active); under `Cc1cccc(-n2c(N)c(-c3nc4ccccc4n3C)c3nc4ccccc4nc32)c1`, “inactive”.

For the compound `COc1ccc(N/C=C/c2nc(SC)nnc2C)cc1`, the Potency entry was “inactive”. Under `CCSc1nccc(-c2nn(-c3ccc(C)cc3)ccc2=O)n1` stands “inactive”; under `COc1cc(C(=O)Nc2ccc3c(c2)ncn3C)cc(OC)c1OC`, “inactive”. Consider `Cc1ccc2nc(-c3ccccn3)c(Nc3ccccc3C)n2c1`, for which the Potency entry is “inactive”.

For `COc1cc(C(=O)Nc2nnc(Cc3ccccc3)s2)cc(OC)c1OC`, the Potency result is “inactive”. As to `COc1ccc(/C=N/NC(=O)c2cccnc2)cc1COc1ccc(NC(C)=O)cc1`, the Potency entry was “inactive”. The figure for `O=[N+]([O-])c1ccc(N/N=C/c2sc(N3CCOCC3)nc2-c2ccccc2)c(S(=O)(=O)Nc2ccccc2Cl)c1` is 11.6 µM (active); for `O=C(NC1CCCC(C(F)(F)F)C1)c1ccc([N+](=O)[O-])o1` (configuration not stated) it is “inactive”.
